# Paper PMC5540273 (PLoS ONE, 2017)
# Several values for one entry are separate records, joined by “and”; a condition that tells them apart may be missing. Identical values can stand only once. Like-named read-outs stand apart in the source and are kept apart here.
# Experiments:
# [1] = test system: PAK1; conditions: concentration: 1 μM, replicates: in singlicate, n = 1
# [2] = test system: PAK2; conditions: concentration: 1 μM, replicates: in singlicate, n = 1
# [3] = test system: PAK3; conditions: concentration: 1 μM, replicates: in singlicate; n = 1
# [4] = test system: PAK4; conditions: concentration: 1 μM, replicates: in singlicate; n = 1
# [5] = test system: PAK6; conditions: concentration: 1 μM, replicates: in singlicate; n = 1
# [6] = test system: PAK7; conditions: concentration: 1 μM, replicates: in singlicate, n = 1
# [7] = test system: T1, PCTK1; conditions: concentration: 1 μM, replicates: in singlicate; n = 1
# T1 construct: gene CDK16
# [8] = test system: T2, PCTK2; conditions: concentration: 1 μM, replicates: in singlicate, n = 1
# T2 construct: gene CDK17
# [9] = test system: T3, PCTK3; conditions: concentration: 1 μM, replicates: in singlicate, n = 1
# T3 construct: gene CDK18
# [10] = test system: PDGFRA; conditions: concentration: 1 μM, replicates: in singlicate, n = 1
# [11] = test system: PDGFRB; conditions: concentration: 1 μM, replicates: in singlicate, n = 1
# [12] = test system: PDPK1; conditions: concentration: 1 μM, replicates: in singlicate, n = 1
# [13] = test system: PFTAIRE2; conditions: concentration: 1 μM, replicates: in singlicate, n = 1
# [14] = test system: T4, PFTK1; conditions: concentration: 1 μM, replicates: in singlicate, n = 1
# T4 construct: gene CDK14
# [15] = test system: PHKG1; conditions: concentration: 1 μM, replicates: in singlicate; n = 1
# [16] = test system: PHKG2; conditions: concentration: 1 μM, replicates: in singlicate, n = 1
# [17] = test system: PIK3C2B; conditions: concentration: 1 μM, replicates: in singlicate, n = 1
# [18] = test system: PIK3C2G; conditions: concentration: 1 μM, replicates: in singlicate, n = 1
# [19] = test system: PIK3CA; conditions: concentration: 1 μM, replicates: in singlicate; n = 1
# [20] = test system: PIK3CB; conditions: concentration: 1 μM, replicates: in singlicate, n = 1
# 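Also: KINOMEscan kinase panel screen.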
smiles,measurement,setting,value
Fc1ccc(Nc2nccc(-c3c(-c4ccc(Cl)cc4)nn4ncccc34)n2)cc1F [GW829058],%Inh,[1],21%
same,%Inh,[2],24%
same,%Inh,[3],15%
same,%Inh,[4],27%
same,%Inh,[5],34%
same,%Inh,[6],14%
same,%Inh,[7],23%
same,%Inh,[8],0%
same,%Inh,[9],13%
same,%Inh,[10],19%
same,%Inh,[11],44%
same,%Inh,[12],12%
same,%Inh,[13],4%
same,%Inh,[14],10%
same,%Inh,[15],7%
same,%Inh,[16],0%
same,%Inh,[17],6%
same,%Inh,[18],29%
same,%Inh,[19],25%
same,%Inh,[20],50%
C[C@H]1CC[C@@H](C(=O)Nc2ccccc2)CN1c1cc(-c2ccc3c(N)n[nH]c3c2)nc(N)n1 [GSK2283293],%Inh,[1],0%
same,%Inh,[2],3%
same,%Inh,[3],0%
same,%Inh,[4],0%
same,%Inh,[5],0%
same,%Inh,[6],0%
same,%Inh,[7],0%
same,%Inh,[8],0%
same,%Inh,[9],12%
same,%Inh,[10],0%
same,%Inh,[11],11%
same,%Inh,[12],25%
same,%Inh,[13],15%
same,%Inh,[14],11%
same,%Inh,[15],0%
same,%Inh,[16],0%
same,%Inh,[17],0%
same,%Inh,[18],0%
same,%Inh,[19],0%
same,%Inh,[20],0%
COc1cc2ncnc(Nc3ccc(OCc4ccccc4Br)c(Cl)c3)c2cc1OC.Cl [GI261590],%Inh,[1],14%
same,%Inh,[2],22%
same,%Inh,[3],38%
same,%Inh,[4],0%
same,%Inh,[5],0%
same,%Inh,[6],5%
same,%Inh,[7],0%
same,%Inh,[8],0%
same,%Inh,[9],0%
same,%Inh,[10],0%
same,%Inh,[11],0%
same,%Inh,[12],0%
same,%Inh,[13],4%
same,%Inh,[14],29%
same,%Inh,[15],3%
same,%Inh,[16],0%
same,%Inh,[17],0%
same,%Inh,[18],0%
same,%Inh,[19],0%
same,%Inh,[20],45%
COC(=O)c1c(-c2ccccc2)c2cc(Cl)ccc2c(=O)n1Cc1ccc(S(C)(=O)=O)cc1,%Inh,[1],6%
same,%Inh,[2],0%
same,%Inh,[3],0%
same,%Inh,[4],0%
same,%Inh,[5],0%
same,%Inh,[6],0%
same,%Inh,[7],28%
same,%Inh,[8],3%
same,%Inh,[9],0%
same,%Inh,[10],15%
same,%Inh,[11],78%
same,%Inh,[12],16%
same,%Inh,[13],0%
same,%Inh,[14],11%
same,%Inh,[15],4%
same,%Inh,[16],0%
same,%Inh,[17],10%
same,%Inh,[18],24%
same,%Inh,[19],10%
same,%Inh,[20],21%
CN1c2ccc(-c3ccc(C(=O)NCCO)cc3)cc2-c2[nH]ncc2S1(=O)=O,%Inh,[1],12%
same,%Inh,[2],32%
same,%Inh,[3],20%
same,%Inh,[4],35%
same,%Inh,[5],7%
same,%Inh,[6],16%
same,%Inh,[7],0%
same,%Inh,[8],28%
same,%Inh,[9],0%
same,%Inh,[10],35%
same,%Inh,[11],11%
same,%Inh,[12],17%
same,%Inh,[13],0%
same,%Inh,[14],0%
same,%Inh,[15],0%
same,%Inh,[16],41%
same,%Inh,[17],0%
same,%Inh,[18],8%
same,%Inh,[19],0%
same,%Inh,[20],0%
CC(C)(C)OC(=O)NC1CCCN(c2cc(-c3ccc4c(N)n[nH]c4c3)nc(N)n2)C1 (centres unmarked) [GSK2286096],%Inh,[1],0%
same,%Inh,[2],1%
same,%Inh,[3],0%
same,%Inh,[4],0%
same,%Inh,[5],0%
same,%Inh,[6],0%
same,%Inh,[7],4%
same,%Inh,[8],6%
same,%Inh,[9],17%
same,%Inh,[10],0%
same,%Inh,[11],14%
same,%Inh,[12],84%
same,%Inh,[13],18%
same,%Inh,[14],0%
same,%Inh,[15],0%
same,%Inh,[16],0%
same,%Inh,[17],0%
same,%Inh,[18],0%
same,%Inh,[19],0%
same,%Inh,[20],0%
FC(F)(F)c1ccc(-c2cc(-c3c[nH]nc3-c3ccccn3)ccn2)cc1 [GW599550],%Inh,[1],11%
same,%Inh,[2],28%
same,%Inh,[3],32%
same,%Inh,[4],0%
same,%Inh,[5],0%
same,%Inh,[6],0%
same,%Inh,[7],0%
same,%Inh,[8],11%
same,%Inh,[9],25%
same,%Inh,[10],11%
same,%Inh,[11],30%
same,%Inh,[12],5%
same,%Inh,[13],20%
same,%Inh,[14],19%
same,%Inh,[15],0%
same,%Inh,[16],21%
same,%Inh,[17],0%
same,%Inh,[18],0%
same,%Inh,[19],3%
same,%Inh,[20],0%
CS(=O)(=O)CCNCc1ccc(-c2ccc3ncnc(Nc4ccc(OCc5ccccc5)c(Cl)c4)c3c2)o1.Cl [GW574783],%Inh,[1],0%
same,%Inh,[2],0%
same,%Inh,[3],7%
same,%Inh,[4],0%
same,%Inh,[5],0%
same,%Inh,[6],0%
same,%Inh,[7],0%
same,%Inh,[8],0%
same,%Inh,[9],0%
same,%Inh,[10],0%
same,%Inh,[11],14%
same,%Inh,[12],17%
same,%Inh,[13],0%
same,%Inh,[14],0%
same,%Inh,[15],13%
same,%Inh,[16],0%
same,%Inh,[17],38%
same,%Inh,[18],0%
same,%Inh,[19],0%
same,%Inh,[20],0%
Cl.c1ccc(Cn2ccc3cc(Nc4ncnc5ccccc45)ccc32)cc1 [GW275568],%Inh,[1],12%
same,%Inh,[2],13%
same,%Inh,[3],0%
same,%Inh,[4],9%
same,%Inh,[5],8%
same,%Inh,[6],35%
same,%Inh,[7],0%
same,%Inh,[8],16%
same,%Inh,[9],18%
same,%Inh,[10],2%
same,%Inh,[11],35%
same,%Inh,[12],22%
same,%Inh,[13],28%
same,%Inh,[14],29%
same,%Inh,[15],0%
same,%Inh,[16],23%
same,%Inh,[17],31%
same,%Inh,[18],3%
same,%Inh,[19],14%
same,%Inh,[20],0%
COc1ccc(-c2nc3n(c2-c2ccncc2)CCC3)cc1 [SKF-104493],%Inh,[1]; 1 µM,0% and 27%
same,%Inh,[2]; 1 µM,23% and 10%
same,%Inh,[6]; 1 µM,0% and 15%
same,%Inh,[8]; 1 µM,3% and 0%
same,%Inh,[9]; 1 µM,0% and 28%
same,%Inh,[10]; 1 µM,25% and 3%
same,%Inh,[11]; 1 µM,5% and 23%
same,%Inh,[12]; 1 µM,21% and 0%
same,%Inh,[13]; 1 µM,29% and 9%
same,%Inh,[14]; 1 µM,0% and 34%
same,%Inh,[16]; 1 µM,0% and 20%
same,%Inh,[17]; 1 µM,13% and 0%
same,%Inh,[18]; 1 µM,19% and 0%
same,%Inh,[20]; 1 µM,19% and 0%
